# Source: PubChem BioAssay (Broad Institute)
# Shown is part of a subset that was picked to be rich in hits.
# Tgondii IFNg: blocks Toxoplasma gondii growth in the presence of IFN-gamma; activity change, negative = inhibition, % (concentration not given with the values); 69,000 tested, 3.8% active; Toxoplasma gondii growth in IFN-gamma-treated host cells; active compounds read low; in the data active = activity change below about -70%, passing the limit was not always enough;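 note: host cells are HeLa cells infected with Toxoplasma gondii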
# * marks the source's active call; other numbers are inactive results; i = inactive.
SMILES,Tgondii IFNg
CC(=O)OCC(=O)c1ccc(Br)cc1,87
O=C(C1CCN(S(=O)(=O)c2ccc3[nH]c(=O)ccc3c2)CC1)N1CCN(c2ccccc2)CC1,39
CCc1ccc(NC(=O)N2CCC(c3nc(C(=O)N4CCCC4)c(C)o3)CC2)cc1,-58
O=C(O)CSc1nc2cc(Cl)ccc2s1,-107*
C[C@H](CO)N1C[C@H](C)[C@H](CN(C)C(=O)Nc2cccc3ccccc23)Oc2ncccc2C1=O,-119*
Cn1cnc2c(NCc3ccccc3)nc(NCCO)nc21,7
CCN1C(=O)CCc2cc(C(=O)NC3CCCCC3)ccc21,68
Cn1c(C(=O)NCC2CCCO2)cc2c1c1ccccc1n2C (centres undefined),24
COCc1ccc(C(=O)N(C)CCSc2ccc(C)cc2)s1,-9
CCSc1nc(CC(=O)N2CCCCC2C(=O)O)cs1 (centres undefined),5
C1=C(Cc2nc(C3CC3)n[nH]2)CCCC1,-12
O=C1CO[C@H]2CN(C(=O)COc3ccccc3)C[C@@H]2N1,-27
C[C@H](CO)N1C[C@H](C)[C@@H](CN(C)C(=O)Nc2ccccc2F)Oc2cc(Br)ccc2S1(=O)=O,46
O=C(c1ccc(N2CCCC2=O)cc1)N1CC[C@@H](c2ccc(F)cc2)[C@H](O)C1,-7
NC(=O)Cc1csc(NC(=O)C2CC(c3ccccc3Cl)=NO2)n1 (centres undefined),-7
CN1C/C=C/CCOc2cccc(c2)-c2ccnc(n2)Nc2cccc(c2)C1,-84*
CC(NC(=O)Cc1ccccn1)c1cnn(-c2ccccc2F)c1 (centres undefined),6
COc1ccccc1NC(=O)c1c(O)c2cccnc2n(-c2ccccc2)c1=O,-47
CNC(=O)c1cc(-c2ccn[nH]2)ccc1Cl,4
Cc1nc(-c2ccc(F)cc2)sc1CCNC(=O)c1ccccc1,-26
CCCN1C(=O)CCc2cc(NC(=O)c3ccc(CC)cc3)ccc21,-59
CSCCC(=O)N(Cc1ccsc1)CC(C)C,-7
CC(=O)ON(CC(=O)Nc1ccccc1C(=O)c1ccccc1)C(C)=O,-77*
C#C[C@]1(O)CCC2C3CCc4cc(OC)ccc4C3CC[C@@]21C (some centres undefined),5
Cc1ccc(Nc2nc(C(=O)NC(C)Cc3ccco3)nc3ccccc23)cc1 (centres undefined),-46
SMILES,Tgondii IFNg
Cc1nc(-c2cn(C(C)C)c3ncccc23)sc1C(=O)N1CCCC(C)C1 (centres undefined),-117*
CC(c1ccccc1O)N(Cc1ccccc1)C(=S)Nc1ccc(Cl)c(Cl)c1 (centres undefined),-52
O=C(Nc1ccccc1)c1cc([N+](=O)[O-])ccc1Cl,14
Cc1ccsc1CN(CCNC(=O)c1cccs1)Cc1ccccn1,1
c1cc2c(cc1-c1csc(-c3ccc4c(c3)OCCO4)n1)OCCO2,58
CC(=O)c1cc(C(=O)NCCCN2CCCc3ccccc32)cs1,-2
COc1ccc(S(=O)(=O)Nc2ccc3c(c2)C(=O)N([C@H](C)CO)C[C@@H](C)[C@H](CN(C)Cc2ccc(C(F)(F)F)cc2)OCCCC[C@@H](C)O3)cc1,-119*
CCOc1ccc(C(=O)N2C[C@H]3C[C@H](O)[C@H](O)C[C@H]3C2)o1,6
C=CCOCC1c2c(ncn2C)CCN1CC1CC1 (centres undefined),29
O=C(Nc1cccc(OCCN2CCOCC2)c1)c1csc2c1CCCC2,14
C[C@H]1CCCCO[C@H](CN(C)C(=O)C2CCCCC2)[C@@H](C)CN([C@@H](C)CO)C(=O)c2cc(NS(=O)(=O)c3ccccc3)ccc2O1,-33
CC(C)(C)c1cnc(CSc2cnc(NC(=O)C3CCNCC3)s2)o1,-72*
S=c1sc(Nc2cc(Cl)ccc2Cl)nn1-c1ccccc1,-68
CCS(=O)(=O)N1CCC2(CC1)CC(OC)CO2 (centres undefined),-85*
Cc1ccc(CN2CC[C@@H]3C[C@H](c4nc(C5CC5)cs4)O[C@H]3C2)o1,14
CC(=O)N1CCc2c(nc(-c3ccncc3)nc2NC(C)c2ncc[nH]2)C1 (centres undefined),19
Cc1ccc(S(=O)(=O)Nc2cc(=O)[nH]c(SCc3ccccc3Cl)n2)cc1,-2
O=C(COc1ccc(Cl)cc1)NCc1ccccc1,97
COCCNC(=O)[C@]12CCO[C@H]1CCN(Cc1nccs1)C2,26
Cn1c(=O)c2c3nc4ccccc4cc3c(=O)n(C)c2n(C)c1=O,-13
Cc1noc(C)c1S(=O)(=O)NCC(=O)N1CCCN(Cc2ccccn2)CC1,1
OC(Cn1c(=NC2CCCCC2)sc2ccccc21)c1ccccc1 (centres undefined),-72*
Cc1nc(-c2ccccc2)nc2c1CCN(c1ncc(F)cn1)CC2,-13
Cn1c2c(c(=O)n1C)CN(S(=O)(=O)c1ccccc1)CCC2,-75*
CSc1ccc(C2c3[nH]c4ccccc4c3CCN2C(=O)c2ccc(C)cc2)cc1 (centres undefined),34
SMILES,Tgondii IFNg
COc1ccc(S(=O)(=O)Nc2ccc3c(c2)C(=O)N([C@@H](C)CO)C[C@H](C)[C@@H](CN(C)Cc2ccc(C(F)(F)F)cc2)OCCCC[C@H](C)O3)cc1,-129*
Nc1ccccc1SCC(O)Cn1ccc2ccccc21 (centres undefined),-45
CC(C)CN1C(=O)CCc2cc(NS(=O)(=O)c3ccccc3F)ccc21,-59
c1ccc(OCC23CCCOC2CCN(c2ncccn2)C3)nc1 (centres undefined),2
CCOC(=O)c1nc(N2CCC(Cc3ccccc3)CC2)c2ccccc2n1,-27
COC(=O)C1CC23C=CNC4CCC5(c6ccccc6NC15C2C)C43 (centres undefined),-86*
O=c1cc(-c2ccccc2)c2cc(Cl)c(O)cc2o1,-1
Cc1ccc(Nc2nc(N)nc(CN3CCc4ccccc4C3)n2)cc1,-99*
CCc1c(C)[nH]n2c(=O)cc(COc3ccccc3)nc12,-12
COCCN1CCOCC12CCN(c1cnccn1)CC2,6
O=S(=O)(c1ccc(F)cc1)N1CC2CCC1C2Oc1cccnc1 (centres undefined),-14
O=C(Oc1cccccc1=O)c1ccccc1,0
Cc1nc(-c2cc(S(=O)(=O)N3CCC(Cc4ccccc4)CC3)c(C)s2)sc1C,2
COC1COC2(CCN(C(=O)Cc3ccccn3)CC2)C1 (centres undefined),-98*
CO[C@H]1CCN(C(=O)c2ccoc2)[C@H]2CN(Cc3ccncc3)C[C@@H]12,-6
CCc1oc(C(=O)N2CCCC(O)(CO)CC2)cc1CN(CC)CC (centres undefined),-1
CC(=O)NCCn1cnc(-c2ccccc2)c1/C(C)=C/c1ccco1,9
Cc1ccccc1NC(=O)Cn1c(=O)cc(C(=O)N2CCCC2)c2ccccc21,16
O=C(Cn1ncc2c(N3CCN(c4ccccn4)CC3)ncnc21)Nc1cccc(Cl)c1,-50
COc1ccc(C)cc1NC(=O)Cn1c(=O)cc(C(=O)N2CCCC2)c2ccccc21,5
COC(=O)C(NC(=O)Cc1ccncc1)c1cccc(C)c1 (centres undefined),1
O=C(NCCc1c[nH]c2ccccc12)c1cc2occc2c(Nc2ccc(F)cc2)n1,-85*
